From PMC4336329 (PLoS ONE, 2015)
About 14,000 (4.5%) of roughly 310,000 compounds showed an effect of 50% or more. The effect is printed as a negative number. The sample as a whole holds a higher share of strong results than the screen did.

target: human ether-à-go-go-related gene (hERG) potassium channel (human, UniProt Q12809); experiment: primary screen, population patch clamp on CHO cells stably expressing hERG; higher = less effect of the substance
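Also: peak tail current of the secondary pulse compared with the same well before compound.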

Sequence of human ether-à-go-go-related gene (hERG) potassium channel (Q12809 whole entry, looked up): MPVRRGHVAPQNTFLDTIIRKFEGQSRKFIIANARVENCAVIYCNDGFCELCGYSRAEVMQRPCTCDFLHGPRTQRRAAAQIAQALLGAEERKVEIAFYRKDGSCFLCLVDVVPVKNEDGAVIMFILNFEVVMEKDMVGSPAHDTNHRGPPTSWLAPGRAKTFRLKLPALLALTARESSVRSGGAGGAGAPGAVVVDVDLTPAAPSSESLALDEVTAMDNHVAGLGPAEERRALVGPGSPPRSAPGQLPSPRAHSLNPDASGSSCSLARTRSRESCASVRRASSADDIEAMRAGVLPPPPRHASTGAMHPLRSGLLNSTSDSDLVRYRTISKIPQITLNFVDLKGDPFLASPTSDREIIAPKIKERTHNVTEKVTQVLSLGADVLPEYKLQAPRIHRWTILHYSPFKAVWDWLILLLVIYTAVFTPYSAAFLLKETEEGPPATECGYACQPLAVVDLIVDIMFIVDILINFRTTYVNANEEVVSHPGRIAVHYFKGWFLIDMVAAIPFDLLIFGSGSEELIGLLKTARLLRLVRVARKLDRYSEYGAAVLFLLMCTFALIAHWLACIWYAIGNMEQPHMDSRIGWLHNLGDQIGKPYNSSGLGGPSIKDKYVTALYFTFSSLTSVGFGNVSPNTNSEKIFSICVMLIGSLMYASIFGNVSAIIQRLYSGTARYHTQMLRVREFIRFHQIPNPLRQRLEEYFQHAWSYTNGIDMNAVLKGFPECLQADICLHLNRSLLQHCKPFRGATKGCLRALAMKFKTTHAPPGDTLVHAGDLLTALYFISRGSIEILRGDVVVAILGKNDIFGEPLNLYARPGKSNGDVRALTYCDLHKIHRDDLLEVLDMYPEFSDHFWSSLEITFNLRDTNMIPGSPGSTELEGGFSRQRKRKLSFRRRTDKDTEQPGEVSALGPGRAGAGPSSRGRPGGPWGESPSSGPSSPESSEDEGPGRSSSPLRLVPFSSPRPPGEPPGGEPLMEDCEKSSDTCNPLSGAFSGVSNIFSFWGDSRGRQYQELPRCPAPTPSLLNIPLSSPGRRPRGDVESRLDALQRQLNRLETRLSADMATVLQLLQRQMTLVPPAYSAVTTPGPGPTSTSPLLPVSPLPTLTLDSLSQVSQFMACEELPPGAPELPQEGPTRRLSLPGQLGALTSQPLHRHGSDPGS

Compound | hERG current change (%, negative = inhibition) at 10uM [%]
FC(F)Oc1ccc(-c2c[n+]3c(n2-c2ccccc2)CCCCC3)cc1 | -70.3
CC(=O)OC1CC2(C)C(=O)CCC2C2CCc3cc(O)ccc3C12 (centres unmarked) | 1.59
Clc1ccc(CN(CC2CCCO2)C(c2cccs2)c2nnnn2C2CCCC2)cc1 (centres unmarked) | 3.97
OCC[C@H]1C[C@H](O)[C@@H](O)[C@]2(CCCc3ccccc3O2)O1 | 0.151
COc1cccc(NC(=O)c2ccc[n+](C)c2)c1.[I-] | 18.2
O=C(CCc1c[nH]c2ccccc12)OCc1ccc(Br)cc1 | 10.2
Cc1[nH]c(-c2ccc(F)cc2)cc1C(=O)N1CCN(c2ccc(Cl)cc2)CC1 | -13.4
Cc1cnc(NC(=O)CSc2c(Cl)cccc2Cl)s1 | -6.06
OCCC1CN(Cc2ccccc2OC2CCCC2)CCN1Cc1ccsc1 (centres unmarked) | -68.7
COc1ccc(OC)c(NS(=O)(=O)c2ccc(-c3coc(C)n3)cc2)c1 | 0.503
CCC1Oc2ccccc2N(CC(=O)NCCCN2CCN(c3ccc(OC)cc3)CC2)C1=O (centres unmarked) | -50.4
FC(F)Oc1ccc(NC(=S)Nc2ccc3cn[nH]c3c2)cc1 | -79.5
Br.C/C(CC1CC(COCC(C)C)OC1=O)=N\Nc1nc(-c2ccccc2)cs1 (centres unmarked) | -15.5
CCn1c(C2CC(=O)N(c3cc(C)cc(C)c3)C2)nc2ccccc21 (centres unmarked) | -2.71
Cc1cc(C)c(S(=O)(=O)/N=C2/C=C(Sc3ncn[nH]3)C(=O)c3ccccc32)cc1C | 18.2
O=C(Nc1nnc(SCc2ccc(Cl)cc2)s1)C1CCCO1 (centres unmarked) | -21.9
Cc1ccc(NC(=O)NCc2ccc3c(c2)OCO3)cc1 | 5.69
CCOC(=O)c1c(-c2ccccc2)csc1NC(=O)CCN1CCOCC1.O=C(O)C(=O)O | -33.2
CC(C)CC(=O)Nc1ccc(Cc2ccncc2)cc1 | 10.1
O=C(NCCCn1ccnc1)/C(=C\c1ccc(Br)cc1)NC(=O)c1ccccc1F | -74.3
NC(=S)NNc1ccc(Cl)c(Cl)c1 | 16.3
CC1=NN(c2ccccc2)C(=O)/C1=C/c1ccc[nH]1 | -7.74

Compound | hERG current change (%, negative = inhibition) at 10uM [%]
COC(=O)c1ccccc1NC(=O)c1cc2nc(C3CC3)cc(C(F)(F)F)n2n1 | 9.42
CC(=O)c1ccc(N(C(=O)CNC(=O)c2ccco2)C(C(=O)NC2CCCC2)c2ccncc2)cc1 (centres unmarked) | 20.3
Cc1ccc(CN(C(=O)c2cc3ccccc3oc2=O)C2CCS(=O)(=O)C2)cc1 (centres unmarked) | -34
O=C(Nc1cccc2oc(=O)ccc12)c1ccc([N+](=O)[O-])cc1[N+](=O)[O-] | -59.9
CCn1cc(C(=O)N(C)c2ccc(OC)cc2OC)c2cc(OC)c(OC)cc2c1=O | 12.4
Cc1ccc(-c2nnc3ccc(SCC(=O)NCc4ccco4)nn23)cc1 | -6.59
Cc1ccc(NC2CCCN(C(=O)c3cccc(-c4ncc[nH]4)c3)C2)cc1C (centres unmarked) | 3.23
CCOc1cc(CN2CCN(Cc3ccc(C)o3)C(CCO)C2)ccc1OC (centres unmarked) | -3.33
O=C(NC1CC2CCC(C1)N2Cc1ccccc1)c1cccc(F)c1 (centres unmarked) | -60.5
Cc1ccc(CCNC(=O)CN(C)S(=O)(=O)c2ccc3c(c2)c(=O)n(C)c(=O)n3C)cc1 | -11.7
COC(=O)c1cc(NC(=O)c2cccc(F)c2)cc(C(=O)OC)c1 | 5.98
Cc1ccc(C(=O)N2CCN(c3nc4ccccc4n3C)CC2)cc1 | -70.3
CCOC(=O)c1c(C)nc(C)c(C(=O)OCC)c1-c1ccc(Br)cc1 | -29.7
COc1ccccc1NC(=O)CN1CC(=O)Nc2ccccc21 | 20.5
Cc1ccc2[nH]c(=O)c(CN(Cc3ccc4c(c3)OCO4)Cc3nnnn3C3CCCC3)cc2c1 | 4.66
N#Cc1c(N)c(C(=O)c2ccc(Cl)cc2)n2c1CCC2 | 5.5
Oc1sc(C=Nc2ccccc2)c2ccccc12 | 7.99
Cn1c(-c2ccccc2)cnc1NCc1cc2c(cc1[N+](=O)[O-])OCO2 | -55
O=C1c2ccccc2S(=O)(=O)c2cc(C(=O)N3CCC(O)CC3)ccc21 | 6.7
COc1cc(SC)ccc1C(=O)N(CC(=O)Nc1ccccc1Br)Cc1ccco1 | -10.4
O=C(NCCOc1ccccc1Cl)c1ncn[nH]1 | -2.83
Cc1ccc(C)c(N2CCN(C(=O)CCNC(=O)Cn3ccc4ccccc4c3=O)CC2)c1 | -3.39
